These results are taken from PubChem BioAssay (NCI).

What all share (test): NCI-60 one-dose screen, 48 h (100 = growth as untreated, 0 = no growth, -100 = all killed)
Holding throughout (details): 10 µM unless noted

Assay [1] concerns SR leukemia.
For assay [2], the system named is RPMI-8226 leukemia.
Assay [3] relates to OVCAR-8 ovarian.
Assay [4] has as its system OVCAR-5 ovarian.
Assay [5] relates to OVCAR-4 ovarian.
For assay [6], the system named is SK-OV-3 ovarian.
In assay [7] the test system is IGROV1 ovarian.
The test system of assay [8] is OVCAR-3 ovarian.
Assay [9] concerns HS 578T breast.
The test system of assay [10] is NCI/ADR-RES ovarian.
Assay [11] relates to T-47D breast.
The test system of assay [12] is BT-549 breast.
The subject of assay [13] is MDA-MB-435 melanoma.
For assay [14], the system named is SW-620 colon.
Assay [15] has as its system HCT-116 colon.
In assay [16] the test system is HCC-2998 colon.
The test system of assay [17] is KM12 colon.
Assay [18] has as its system MCF7 breast.

About 83,000 compounds went through this panel and 20% of them were active in at least one assay; those are over-represented in the sample as a whole.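 Results are percent growth after 48 hours of single-concentration exposure. 100 means growth as in untreated cells, lower positive values show inhibition; negative values down to -100 show cell death.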 A number with no mark means an inactive call. Activity calls are given as the source filed them. The calls were made as follows: active = growth percent below 10; inactive = the rest.

For `Cc1nc2c(=O)[nH]c(SCC(=O)Nc3cccc(F)c3)nc2[nH]c1=O`, the growth is 132% in [1]; 110% in assay [2]; 103% in assay [3]; 103% in assay [4]; 101% in assay [5]; 115% in assay [6]. In addition, the growth in assay [7] is 108%; in assay [8], 111%; in assay [9], 101%; in assay [10] it was 107%; in [11], 97.1%; in [12], 104%. Further, the growth in assay [13] was 103%; in assay [14], 101%; in assay [15], 103%; in assay [16], 104%; in [17] it was 105%.
`Cc1ccc(-c2nn(-c3ccccc3)cc2C=C2C(=O)ON=C2C(C)C)cc1`: the growth in assay [1] is -23.5% (active); in assay [2] it was -23.1% (active); in assay [3], 59.7%; in assay [4], 104%; in assay [5], 85.4%; in [6], 110%. Besides, the growth in [7] is 54.7%; in assay [8] it was 87.7%; in assay [9] it was 56.4%; in assay [10], 96.4%; in assay [11], 78.6%; in [12], 113%. In addition, the growth in assay [13] was 63.5%; in [14], 47.2%; in assay [15], 26%; in assay [16], 68.7%; in [17] it was 69.8%.
As to `O=C(Nc1ccc(NC(=O)c2cc(=O)[nH]c3ccccc23)cc1)Nc1cccc(C(F)(F)F)c1`, the growth was 61.1% in assay [1]; 74.4% in assay [2]; 65.2% in assay [3]; 84.3% in [4]; 74.2% in assay [5]; 69.1% in assay [6]. Besides, the growth in [7] was 64.9%; in assay [8] it was 63.9%; in assay [9], 50.8%; in [10], 103%; in assay [11], 58.1%; in [12], 62.8%. Further, the growth in assay [13] is 77.1%; in [14] it was 59.6%; in [18], 70.7%; in [15], 41.1%; in assay [17], 53.3%.
In the case of `Cc1cccc(Cl)c1NC(=O)c1ccc2nc(NC(=O)NCCN(C)C)sc2c1`, the growth in [1] is 66%; in assay [2], 94%; in assay [3], 85.7%; in assay [4] it was 85.4%; in [5], 95.3%; in assay [6] it was 64.2%. Also, the growth in assay [7] was 109%; in assay [8], 114%; in [9] it was 81.8%; in assay [10], 118%; in assay [11], 88.1%; in assay [12], 82.1%. Moreover, the growth is 47% in [13]; 103% in assay [14]; 92.1% in assay [15]; 105% in [16]; 97.1% in [17].
Turning to `O=C(N/N=C/c1ccc(F)cc1)c1ccc(C(F)(F)F)nc1Nc1cccc(C(F)(F)F)c1`, the growth in [1] is -30.5% (active); in assay [2], -49.8% (active); in assay [3], 9.33% (active); in assay [4], -7.78% (active); in [5], -6.96% (active); in assay [6], -7.48% (active). The growth in assay [7] is -19.6% (active); in [8], -7.4% (active); in assay [9] it was -5.72% (active); in assay [10], -22.9% (active); in assay [11], -3.3% (active); in assay [12], 1.7% (active). Further, the growth in assay [13] is 24.8%; in [14] it was 5.48% (active); in [18], -18.6% (active); in assay [15] it was 10.1%; in [17], -4.29% (active).
Take `S=C(Nc1ccc(-c2nc(N3CCOCC3)c3cccn3n2)cc1)Nc1cccnc1`: the growth was 36.7% in [1]; 19% in [2]; 14.8% in assay [3]; 35.2% in assay [4]; 43.2% in assay [5]; 21.5% in assay [6]. Moreover, the growth in assay [7] was 11%; in assay [8], 39.6%; in assay [9], 12.8%; in [10], 26.3%; in [11], -4.82% (active); in assay [12], 32.8%. Moreover, the growth in [13] is 31.8%; in assay [14] it was 46.7%; in assay [15], 17.3%; in assay [16], 32.9%; in assay [17], 28.1%.
Turning to `COC(=O)CCC(=O)C(=O)OC`, the growth in [1] is -26.4% [10 mM] (active); in [2], -8.65% [10 mM] (active); in assay [3] it was 31.8% [10 mM]; in assay [4] it was 23.6% [10 mM]; in assay [5], 47.8% [10 mM]; in assay [6], 3.77% [10 mM] (active). Moreover, the growth in [7] is 9.89% [10 mM] (active); in [8] it was 5.88% [10 mM] (active); in assay [9], 25.2% [10 mM]; in assay [10], 33.1% [10 mM]; in assay [11], 61.3% [10 mM]; in [12], -12.2% [10 mM] (active). Besides, the growth was 29.2% [10 mM] in [13]; 29.9% [10 mM] in assay [14]; 9.17% [10 mM] (active) in [15]; -38.5% [10 mM] (active) in [16]; 2.17% [10 mM] (active) in assay [17].
For the compound `CCOC(=O)/C=C1\S/C(=N\Nc2cc(=O)[nH]c3ccc(Cl)cc23)N(c2ccccc2)C1=O`, the growth in [1] is 4.23% (active); in assay [2], 3.83% (active); in assay [3], 90.1%; in assay [4] it was 111%; in assay [5], 76.2%; in assay [6], 102%. Also, the growth was 62.9% in assay [7]; 71.4% in [8]; 99.8% in [9]; 101% in [10]; 66.8% in assay [11]; 93.7% in [12]. Also, the growth in assay [13] is 96.3%; in [14], 77.3%; in assay [15] it was 38.9%; in assay [16], 105%; in assay [17], 98.5%.
With `CO[C@]12C=C/C(=C(/C(=O)OCc3cccnc3)C(=O)CCCCCCCC[C@@]3(OC)C=C/C(=C(/C(=O)OCc4cccnc4)C(=O)CCCCCCCC1)O3)O2`, the growth is -9.1% (active) in assay [1]; -9.22% (active) in assay [2]; 19.9% in [3]; -5.24% (active) in [4]; 11% in [5]; 57.4% in assay [6]. In addition, the growth in assay [7] is 2.68% (active); in assay [8], -19.3% (active); in assay [9], 37%; in [10], 36.3%; in assay [11], 38.4%; in assay [12], -24.7% (active). The growth in assay [13] was -11.8% (active); in assay [14] it was 13.8%; in assay [15], -35.5% (active); in [16], -79.2% (active); in assay [17], -70.4% (active).
